PubChem BioAssay (NCATS)
Several values for one entry are separate records, joined by “and”; a condition that tells them apart may be missing. Equal entries are not always repeated. Records with an inconclusive call do not appear. Where a call stands in place of a potency, no number is given. Some structures have more than one record in an assay (separate samples or runs), and their calls can disagree. Activity calls are given as the source filed them. Calls follow the shape of the dose curve; as a rule, active = well fitted curve in the direction sought with a large enough effect; inconclusive = small, poorly fitted or top-dose-only effect, or another doubt; inactive = no such curve, though single readings can be large; an effect the other way counts as inactive or inconclusive.

Assays:
[1] = target: Cytochrome P450 3A7 (Homo sapiens) (UniProt P24462); experiment: Cytochrome P450 family 3 subfamily A member 7 (CYP3A7) small molecule antagonists: luciferase biochemical qHTS assay (AID 1963596); also: nearly all actives have a fitted effect of over 40% in size; also: potency is read from the fitted curve at half-maximal effect
Method in brief: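 Luminescence from luciferin released by CYP3A7 from a proluciferin substrate, read 20 min after detection reagent. Compound and enzyme-substrate mix sat 10 min before NADPH regeneration solution; reaction ran 1 h at room temperature.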

[2] = Viability qHTS for spleen associated tyrosine kinase inhibitor (SYKi) naive MV4-11 cells (AID 1963823); also: nearly all actives have a fitted effect of over 40% in size; also: potency is read from the fitted curve at half-maximal effect
Method in brief: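 Seeding of 500 SYKi-naive MV4-11 cells per well onto pre-dispensed compounds preceded a 72 hr incubation at 37 C. Luminescent CellTiter-Glo signal, read after 10 min at room temperature, reflected viable cells.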

[3] = Viability qHTS for spleen associated tyrosine kinase inhibitor (SYKi) drug resistant MV4-11 cells (AID 1963824); also: nearly all actives have a fitted effect of over 35% in size; also: potency is read from the fitted curve at half-maximal effect
Method in brief: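 SYK-inhibitor-resistant MV4-11 AML cells were seeded at 500 per well onto compound and cultured 72 hours (37 °C, 5% CO2). CellTiter-Glo was then added, and after 10 min at room temperature, luminescence gave viability.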

[4] = Quantitative highthroughput screen to assess conditional lethalithy of NOMO1 cells grown in RPMI1640 with untreated serum (RPMI+s) (AID 1963876); also: nearly all actives have a fitted effect of over 35% in size; also: potency is read from the fitted curve at half-maximal effect
Method in brief: (§1)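 Each medium arm—HPLM with 10% dialyzed FBS, or RPMI1640 with 5 mM glucose and 10% untreated or dialyzed FBS—was screened against an 11-point, 3-fold compound titration for 48 h at 37 °C, with CellTiter-Glo luminescence as endpoint.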

[5] = Quantitative highthroughput screen to assess conditional lethalithy of NOMO1 cells grown in RPMI1640 with dialyzed fetal bovine serum (RPMI+ds) (AID 1963877); also: nearly all actives have a fitted effect of over 30% in size; also: potency is read from the fitted curve at half-maximal effect; as to Viability: series mostly up to about 46 µM
Method in brief: as §1

[6] = Quantitative highthroughput screen to assess conditional lethalithy of NOMO1 cells grown in Human Plasma-Like Medium with dialyzed fetal bovine serum (HPLM+ds) (AID 1963878); also: nearly all actives have a fitted effect of over 35% in size; also: potency is read from the fitted curve at half-maximal effect
Method in brief: as §1

[7] = Quantitative highthroughput screen to assess conditional lethalithy of P12 Ichikawa cells grown in Human Plasma-Like Medium with dialyzed fetal bovine serum (HPLM+ds) (AID 1963879); settings: Potency: viability; also: nearly all actives have a fitted effect of over 35% in size; also: potency is read from the fitted curve at half-maximal effect; as to Viability: series mostly up to about 46 µM
Method in brief: as §1

[8] = Quantitative highthroughput screen to assess conditional lethalithy of P12 Ichikawa cells grown in RPMI1640 with dialyzed fetal bovine serum (RPMI+ds) (AID 1963880); settings: Potency: P12-Ichikawa viability; also: nearly all actives have a fitted effect of over 35% in size; also: potency is read from the fitted curve at half-maximal effect
Method in brief: as §1

[9] = Quantitative highthroughput screen to assess conditional lethalithy of P12 Ichikawa cells grown in RPMI1640 with untreated serum (RPMI+s) (AID 1963881); settings: Potency: viability; also: nearly all actives have a fitted effect of over 35% in size; also: potency is read from the fitted curve at half-maximal effect; as to Viability: series mostly up to about 46 µM
Method in brief: as §1

[10] = Quantitative highthroughput screen to assess conditional lethalithy of SEM cells grown in Human Plasma-Like Medium with dialyzed fetal bovine serum (HPLM+ds) (AID 1963882); also: nearly all actives have a fitted effect of over 35% in size; also: potency is read from the fitted curve at half-maximal effect; as to Viability: series mostly up to about 46 µM
Method in brief: as §1

[11] = Quantitative highthroughput screen to assess conditional lethalithy of SEM cells grown in RPMI1640 with unreated serum (RPMI+s) (AID 1963883); also: nearly all actives have a fitted effect of over 35% in size; also: potency is read from the fitted curve at half-maximal effect
Method in brief: as §1

[12] = Quantitative highthroughput screen to assess conditional lethalithy of SEM cells grown in RPMI1640 with dialyzed fetal bovine serum (RPMI+ds) (AID 1963884); also: nearly all actives have a fitted effect of over 35% in size; also: potency is read from the fitted curve at half-maximal effect; as to Viability: series mostly up to about 46 µM
Method in brief: as §1

[13] = Cellular viability qHTS for adrenocortical cancer (ACC) cell line SW-13 (AID 1963989); settings: SW-13 ACC cells viability, CellTiter-Glo, 48 h; activity (max response): stronger effect = lower value;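 also: cells grown in serum-free medium with ITS supplement; nearly all actives have a fitted effect of over 65% in size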
Method in brief: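 Luminescent ATP read-out (CellTiter-Glo, 20 min at room temperature) measured metabolically competent SW-13 cells after 48 h compound treatment. Final concentrations spanned up to 46 uM; bortezomib served as positive control.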

[14] = Cellular viability qHTS for adrenocortical cancer (ACC) cell line NCI-H295R (AID 1963990); also: nearly all actives have a fitted effect of over 60% in size
Method in brief: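 IC50 and maximal efficacy derive from four-parameter logistic modelling of titration curves, with reads scaled between DMSO-only wells (0%) and doxorubicin hydrochloride (100% inhibition). Compounds spanned up to 46 uM over 48 h.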

Cytochrome P450 3A7 (Homo sapiens), sequence (P24462 whole entry, looked up): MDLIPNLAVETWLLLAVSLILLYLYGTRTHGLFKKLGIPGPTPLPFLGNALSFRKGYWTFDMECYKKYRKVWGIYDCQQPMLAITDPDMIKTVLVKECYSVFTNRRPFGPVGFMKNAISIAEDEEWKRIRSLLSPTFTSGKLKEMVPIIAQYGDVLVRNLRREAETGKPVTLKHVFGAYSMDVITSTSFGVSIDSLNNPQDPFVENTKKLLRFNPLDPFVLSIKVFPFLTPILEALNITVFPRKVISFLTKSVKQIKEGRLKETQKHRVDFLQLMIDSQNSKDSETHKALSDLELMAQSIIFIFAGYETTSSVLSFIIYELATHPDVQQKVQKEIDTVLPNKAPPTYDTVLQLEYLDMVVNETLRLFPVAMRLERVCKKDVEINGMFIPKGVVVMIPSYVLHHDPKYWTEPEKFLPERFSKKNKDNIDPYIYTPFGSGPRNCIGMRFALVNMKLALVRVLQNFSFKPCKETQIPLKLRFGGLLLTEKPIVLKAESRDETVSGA

Compound | Potency [1] | Potency [2] | Potency [3] | Potency [4] | Potency [5] | Potency [6] | Potency [7] | Potency [8] | Potency [9] | Potency [10] | Potency [11] | Potency [12] | activity (max response) [13] | Potency [14]
CN(C)c1cc(NC(=O)CNC(C)(C)C)c(O)c2c1C[C@@H]1C[C@H]3[C@H](N(C)C)C(=O)C(C(N)=O)=C(O)[C@@]3(O)C(=O)C1=C2O | inactive | inactive | inactive | inactive | inactive | inactive | inactive | inactive | inactive | inactive | inactive | inactive | – | –
COc1ccc(C2(C#N)CCC(C(=O)O)CC2)cc1OC1CCCC1 (stereo not given) | inactive | inactive | inactive | inactive | inactive | inactive | inactive | inactive | inactive | inactive | inactive | inactive | 2.89% (inactive) | inactive
O=C(OC1C[C@H]2CC[C@@H](C1)[N+]21CCCC1)C(O)(c1ccccc1)c1ccccc1 (stereo not given in full) | inactive | inactive | inactive | inactive | inactive | inactive | inactive | inactive | inactive | inactive | – | inactive | -1.15% (inactive) | inactive
Nc1ccc(S(N)(=O)=O)cc1 | inactive | inactive | inactive | inactive | inactive | inactive | inactive | inactive | inactive | inactive | inactive | inactive | 16.5% (inactive) and -23.7% (inactive) | inactive
Cc1cc(=O)oc2cc(O)ccc12 | inactive | inactive | inactive | inactive | inactive | inactive | inactive | inactive | inactive | inactive | inactive | inactive | – | inactive
O=C(C1CC1)N1CC[C@@H](Cc2n[nH]c(=O)n2-c2ccc(-c3ccc4occc4c3)cc2)C1 | 0.536 µM (active) | inactive | 18.6 µM (active) | inactive | inactive | inactive | inactive | inactive | inactive | – | – | – | – | –
O=P(O)(O)C(O)(Cc1cccnc1)P(=O)(O)O | inactive | inactive | inactive | inactive | inactive | inactive | inactive | inactive | inactive | inactive | – | – | 11.3% (inactive) and 10.6% (inactive) | inactive
CC(=O)OCC(CCn1cnc2cnc(N)nc21)COC(C)=O | inactive | inactive | inactive | inactive | inactive | inactive | inactive | inactive | inactive | inactive | inactive | inactive | 5.15% (inactive) and -10.4% (inactive) | –
O=C(O)CSCC(=O)NC1CCSC1=O (stereo not given) | inactive | inactive | inactive | inactive | inactive | inactive | inactive | inactive | inactive | inactive | inactive | inactive | 1.69% (inactive) and -8.03% (inactive) | inactive
O=C(O)c1cn(-c2ccc(F)cc2)c2cc(N3CCNCC3)c(F)cc2c1=O | inactive | inactive | inactive | inactive | inactive | inactive | inactive | inactive | inactive | inactive | inactive | inactive | -4.38% (inactive) and 8.16% (inactive) | inactive
CC[C@H](NC(C)C)[C@H](O)c1ccc(O)c2[nH]c(=O)ccc12 | inactive | inactive and 525 nM (active) | inactive | inactive | inactive | inactive | inactive | inactive | inactive | inactive | inactive | inactive | 3.1% (inactive) and 13.3% (inactive) | inactive
N[C@@H]1CONC1=O | inactive | inactive | inactive | inactive | inactive | inactive | inactive | inactive | inactive | inactive | inactive | inactive | 0.98% (inactive) and -6.89% (inactive) | inactive
Nc1cc(C(Cl)=C(Cl)Cl)c(S(N)(=O)=O)cc1S(N)(=O)=O | inactive | inactive | inactive | 7.43 µM (active) | 7.43 µM (active) | 1.87 µM (active) | 1.18 µM (active) | 5.26 µM (active) | 7.43 µM (active) | – | 2.96 µM (active) | 4.18 µM (active) | -17% (inactive) and 6.7% (inactive) | inactive
COc1ncnc(NS(=O)(=O)c2ccc(N)cc2)c1OC | inactive | inactive | inactive | 4.69 µM (active) | 7.43 µM (active) | 2.35 µM (active) | 1.18 µM (active) | 1.18 µM (active) | 1.66 µM (active) | 1.87 µM (active) | 0.935 µM (active) | – | -3.79% (inactive) and 4.29% (inactive) | inactive
Cc1nc2c([nH]1)CCN(C(=O)c1ccc(NC(=O)c3ccccc3-c3ccccc3)cc1)c1ccccc1-2 | inactive | 18.4 µM (active) | 13.2 µM (active) | inactive | inactive | inactive | inactive | inactive | inactive | – | inactive | inactive | -19.1% (inactive) | inactive
